# The list is not random: actives were taken first. Their share in the collection is about 5.3%.
# TDP1 block: qHTS Assay for Inhibitors of Tyrosyl-DNA Phosphodiesterase (TDP1); Tyrosyl-DNA phosphodiesterase 1 (Homo sapiens), Q9NUW8; recombinant TDP1, AlphaScreen DNA substrate cleavage; Potency, µM (doses to about 130 µM), for inactives: at the highest dose activity change, negative = inhibition, actives largely listed as inhibitors; 0.28% of 350,000 active; AID 485290, 2010; also: potency is read from the fitted curve at half-maximal effect; % is scaled to controls: 0 for no effect and ±100 for the full control effect; nearly all actives have a fitted effect of over 40% in size
#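 Here, a 5' biotin and 3' phosphotyrosine-FITC DNA oligonucleotide reports Tdp1 activity: intact substrate bridges AlphaScreen beads, while cleavage leaves a 3' phosphate and drops signal. All incubations at room temperature.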
# CtBP-E1A inh: qHTS Assay for Inhibitors of the CtBP/E1A Interaction; AID 651724, 2012; 0.49% of 340,000 active; AlphaScreen GST-E1A/His-CtBP binding, 1536-well; stronger effect = lower value; CtBP / adenovirus E1A interaction (AlphaScreen); activity change, % (test concentration not listed); in the data active = activity change below about -65%; inconclusive = mostly about -30% to -63%; also: % is scaled to controls: 0 for no effect and ±100 for the full control effect
#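 In 5 uL wells, 23 nL compound meets equimolar GST-E1A and His-CtBP (5X stock 125 nM each) for 2 h, 37 °C. Beads (5X, 50 ug/mL) then 1 h, 37 °C, dark.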
# Six1-Eya2 inh: qHTS Assay for Inhibitors of the Six1/Eya2 Interaction. Homeobox protein SIX1 (Homo sapiens) + Protein phosphatase EYA2 (Homo sapiens), …. AlphaScreen GST-Six1/His-Eya2 binding, biochemical; stronger effect = lower value. activity change, % (test concentration not listed). 0.56% of 360,000 active; in the data active = activity change below about -65%; inconclusive = mostly about -30% to -63%; also: % is scaled to controls: 0 for no effect and ±100 for the full control effect
#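 GST-Six1 + His-Eya2 (5X stock: 250/500 nM); Tris pH 8.0, 300 mM NaCl, 0.05% BSA, 0.02% Tween 20; GSH donor/Ni acceptor beads; 1 h 37 °C dark; AlphaScreen readout.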
# HP1b chromo inh: HTS for Inhibitors of HP1-beta Chromodomain Interactions with Methylated Histone Tails; 0.56% of 390,000 active; Chromobox protein homolog 1 (Homo sapiens), P83916; AlphaScreen HP1-beta / biotin-H3K9me3 peptide binding; Potency, µM (top dose mostly 114 µM), without a hit: top-dose activity change, negative = inhibition, hits mostly inhibitors; also: potency is read from the fitted curve at half-maximal effect; nearly all actives have a fitted effect of over 70% in size
#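 Compound inhibition of the preformed complex between 50 nM HP1-beta and 50 nM biotinylated H3K9me3 peptide was read by AlphaScreen. Buffer was PBS pH 7.4 with 0.01% Tween-20. Incubations ran 30 min at room temperature, with 10 ug/mL donor/acceptor beads.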
# BAZ2B inh: qHTS Assay for Inhibitors of BAZ2B | Potency, µM (series often up to 114 µM), for inactives: top-dose activity change, negative = inhibition, hits mostly inhibitors | AlphaScreen BAZ2B-H3K14Ac peptide displacement | 4.4% of 360,000 active | Bromodomain adjacent to zinc finger domain protein 2B (Homo sapiens), Q9UIF8 | AID 504333, 2011; also: potency is read from the fitted curve at half-maximal effect; % is scaled to controls: 0 for no effect and ±100 for the full control effect; nearly all actives have a fitted effect of over 60% in size
#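 In this displacement format the biotinylated H3(5-23) peptide acetylated at Lys14 serves as ligand at 50 nM, with BAZ2B at 50 nM in PBS pH 7.4 containing 0.01% Tween-20. Donor and acceptor beads are 10 ug/mL final.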
# JMJD2A Tudor inh: qHTS Assay for Inhibitors of JMJD2A-Tudor Domain. AlphaScreen JMJD2A-Tudor / H3K4me3 peptide binding. Potency, µM (series often up to 114 µM), without a hit: top-dose activity change, negative = inhibition, actives largely listed as inhibitors. 4.4% of 390,000 active. Lysine-specific demethylase 4A (Homo sapiens), O75164; also: potency is read from the fitted curve at half-maximal effect; % is scaled to controls: 0 for no effect and ±100 for the full control effect; nearly all actives have a fitted effect of over 50% in size
# * = called active by the depositor; u = inconclusive; x = no result shown; [ ] = another dose, or the depositor's remark. Unless noted, calls follow the shape of the dose curve; as a rule, active = well fitted inhibition curve with a large enough effect; inconclusive = small, poorly fitted or top-dose-only effect; inactive = no such curve, though single readings can be large or run the other way.
SMILES,TDP1 block,CtBP-E1A inh,Six1-Eya2 inh,HP1b chromo inh,BAZ2B inh,JMJD2A Tudor inh
Cc1ccc(CSc2nnc(SCC(=O)N/N=C/c3c[nH]c4ccccc34)s2)cc1,6.3µM*,19,-5,-2%,20µM*,u
COc1cccc(OC)c1C(=O)Nc1ccc(-c2nc3ncccc3o2)cc1,6%,x,x,19%,3%,-6%
O=C1S/C(=C\C=C\c2ccco2)C(=O)N1c1ccccc1,3%,-8,-2,u,40µM*,10µM*
Cc1cc(C)nc(-n2nc(C)c3c2NC(=O)CC3c2ccccc2OC(C)C)n1 (stereo not drawn),8%,x,x,21%,-8%,-20%
CCC(=O)Nc1nnc(S(=O)(=O)N2CCCC2)s1,x,-21,7,28%,1%,-6%
C=CCn1c(C)cc(-c2csc(NCC)n2)c1C,8%,6,-2,u,40µM*,50µM*
COc1ccc(-c2noc(-c3ccc(C)cc3Cl)n2)cc1OC,0%,x,x,31%,-3%,-2%
CNc1nc(-c2c(C)[nH]c3ccc(OC)cc23)cs1,x,-11,2,-3%,50µM*,u
CS(=O)(=O)c1ccc(N)c(SSc2cc(S(C)(=O)=O)ccc2N)c1,-10%,-9,-10,u,35µM*,1.4µM*
Cc1ccc(NC(=O)CN(C)CC(=O)Nc2ccc(F)c(Cl)c2)cc1,0%,5,8,u,50µM*,14µM*
Cc1ccc(N2CCN(C(=O)c3cccs3)CC2)cc1C,x,-21,-4,5%,50µM*,-31%
CCN(CC)C(=O)C1CCCN(Cc2cccc(F)c2)C1 (stereo not drawn),-3%,1,0,-46%,u,3.2µM*
c1ccc2c(CN3CCOCC3)csc2c1,4%,-4,6,36%,1%,-7%
COc1c(-c2ccc(O)c(O)c2)oc2cc(O)cc(O)c2c1=O,-11%,-22,-25,2%,35µM*,u
O=C(CSc1ncnc2sc3c(c12)CCCCC3)NCc1ccco1,2%,-6,-5,29%,u,-16%
CCOc1cc(CN2CCN(S(=O)(=O)Cc3ccccc3)CC2)ccc1OC,-4%,1,2,9%,0%,-5%
Oc1ccccc1C=NCCN1CCN(CCN=Cc2ccccc2O)C1c1ccccc1O (stereo not drawn),x,-99*,-86*,13%[57 µM],x,22µM*
Cc1ccc2nc(COc3ccccc3NC(=O)COc3ccccc3Cl)cc(=O)n2c1,3%,x,x,13%[57 µM],10%,-8%
CCCC(C)C(=O)Nc1nc(C)c(-c2csc(Nc3cc(OC)ccc3OC)n2)s1 (stereo not drawn),7%,-9,-24,-6%,u,u
CCN(CC)CCP(=O)(c1ccccc1)c1ccccc1,4%,5,7,14%,12%,-15%
Cc1c(N/N=C(\C#N)C(=O)c2ccccc2)c(=O)n(-c2ccccc2)n1C,-3%,u,-86*,73%,32µM*,56µM*
Cc1cc(C)c(Nc2nn3c(=O)c4cc5c(cc4nc3s2)OCO5)c(C)c1,3%,x,x,u,-2%,-32%
COC(=O)c1cc2oc3ccccc3c2n1Cc1nc(-c2ccc(Cl)cc2)oc1C,6%,x,x,39%,2%,-13%
COc1ccc(C(=O)C2CCCN(Cc3ccc4nonc4c3)C2)cc1OC (stereo not drawn),2%,-5,1,23%,-13%,-20%
CCOC(=O)N1CCN(Cc2nc3cc(NC(=O)c4ccccc4OC)ccc3n2C(C)C)CC1,6%,x,x,24%,79µM*,50µM*
SMILES,TDP1 block,CtBP-E1A inh,Six1-Eya2 inh,HP1b chromo inh,BAZ2B inh,JMJD2A Tudor inh
Cn1c(=O)c(=O)n(C)c2cc(S(=O)(=O)Nc3ccc(Cl)c(C(F)(F)F)c3)ccc21,-2%,x,x,34%,x,-11%
[O-]c1c[n+](-c2ccccc2)no1,x,x,6,57%,-2%,-18%
O=C(CN1CCCc2ccccc21)NC(=O)NC1CCCCC1,6%,-9,-13,u,u,32µM*
CCc1ccccc1NC(=O)c1nnn(-c2ccc(F)cc2)c1C,-3%,x,x,76%,50%,20%
O=C(Nc1ccccc1F)c1oc2ccccc2c1NC(=O)c1c(F)cccc1F,1%,x,x,28%,-23%,-9%
S=c1nc(-c2cc(Cl)cc(Cl)c2)[nH][nH]1,5%,-1,1,-1%,-5%,79µM*
N#Cc1nc(NCC(F)F)c2ncn(-c3cccc(Cl)c3)c2n1,-2%,x,x,x,x,-3%
CN(C)c1ccc(N/C(=N\S(=O)(=O)c2cccs2)c2ccccc2)cc1,0%,x,u,u,45µM*,45µM*
Cc1c(C(=O)N(Cc2ccc(N(C)C)cc2)C2CCS(=O)(=O)C2)oc2ccccc12 (stereo not drawn),11%,u,u,u,28µM*,14µM*
CC1(C)NC(=O)N(CCOc2cccc(Cl)c2Cl)C1=O,2%,44,24,64%,7%,-2%
COc1cc(CNC2CCCCCCC2)cc(Cl)c1OC,x,-5,2,19%,12%,-3%
CC(C)(C)NC(=O)Cn1cc(S(=O)(=O)Cc2ccccc2Cl)c2ccccc21,2%,x,x,7%,-1%,-10%
COc1ccc(C2(O)CN(c3ccccc3)C3=[N+]2CCS3)cc1OC (stereo not drawn),8%,-5,5,28%,71µM*,-4%
Cc1ccc(C)c(S(=O)(=O)/N=C2\C=C(NS(=O)(=O)c3ccccc3)C(=O)c3ccccc32)c1,x,-19,-6,u,10µM*,22µM*
CC(C)CO/N=C1/[C@H]2O[C@@H]2[C@@H](O)[C@H]2[C@H]1CCn1c(=O)n(-c3ccccc3)c(=O)n12,8%[21 µM],x,x,x,x,x
CC(C)C[C@@H](CC(=O)N[C@@H](CCCN)CC(=O)N[C@@H]1CCNC[C@H]1C(=O)N[C@H](CC(=O)N[C@@H](CCC(=O)O)CC(=O)O)Cc1c[nH]c2ccccc12)NC(=O)[C@@H]1CCCC[C@H]1N,4%,x,x,x,x,x
CC(CNC(=O)Cn1ccc2cc(S(=O)(=O)N3CCCCCC3)ccc21)c1ccccc1 (stereo not drawn),3%,x,x,24%,-12%,-24%
COc1cc(CN2CCN(Cc3ccccc3C(F)(F)F)CC2)cc(OC)c1OC,x,0,-7,25µM*,20µM*,0.79µM*

# Assay outcomes: PubChem BioAssay, National Center for Advancing Translational Sciences (NCATS)
